From PubChem
In the library only some 12% were active in any assay of this set; here they are far more common.
HP1b chromo inh – HTS for Inhibitors of HP1-beta Chromodomain Interactions with Methylated Histone Tails. AlphaScreen HP1-beta / biotin-H3K9me3 peptide binding. Potency, µM (highest dose often 114 µM), for the others: top-dose activity change, negative = inhibition, usual class: inhibitors. Chromobox protein homolog 1 (Homo sapiens), P83916. actives 0.56% (n = 390,000); also: nearly all actives have a fitted effect of over 70% in size
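AlphaScreen: HP1-beta (50 nM) preformed 30 min with biotin-H3(1-18)K9me3 peptide (50 nM) in PBS pH 7.4, 0.01% Tween-20. Compound added for 30 min at RT, then streptavidin donor/nickel chelate acceptor beads (10 ug/mL) for 30 min.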
BAZ2B block – qHTS Assay for Inhibitors of BAZ2B; actives 4.4% (n = 360,000); Potency, µM (highest dose often 114 µM), for the others: top-dose activity change, negative = inhibition, actives largely listed as inhibitors; AlphaScreen BAZ2B-H3K14Ac peptide displacement; AID 504333, 2011; also: % is scaled to controls: 0 for no effect and ±100 for the full control effect; nearly all actives have a fitted effect of over 60% in size
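BAZ2B (50 nM) with biotin-H3(5-23)K14Ac peptide (50 nM) in PBS pH 7.4, 0.01% Tween-20, preformed 30 min, then compound 30 min at room temperature; top concentration 110uM. AlphaScreen streptavidin donor/nickel chelate acceptor beads (10 ug/mL final), 20 min dark, signal read.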
JMJD2A Tudor inh – qHTS Assay for Inhibitors of JMJD2A-Tudor Domain; Lysine-specific demethylase 4A (Homo sapiens), O75164; AlphaScreen JMJD2A-Tudor / H3K4me3 peptide binding; Potency, µM (doses to about 114 µM), for the others: at the top dose activity change, negative = inhibition, hits mostly inhibitors; actives 4.4% (n = 390,000); also: % is scaled to controls: 0 for no effect and ±100 for the full control effect; nearly all actives have a fitted effect of over 50% in size
Sfp inh – qHTS Assay for Inhibitors of Bacillus subtilis Sfp phosphopantetheinyl transferase (PPTase); 4'-phosphopantetheinyl transferase ffp (Bacillus subtilis), Q9F4F7; Potency, µM, inactives show largest response in the series, negative = inhibition, actives largely listed as inhibitors; Biochemical Sfp PPTase activity, qHTS; AID 1490, 2009; actives 3.5% (n = 310,000);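 also: the enzyme is Sfp with the accession as filed and its product quenches rhodamine fluorescence; 0% = enzyme reaction without inhibitor and -100% = no enzyme wells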
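Step 1, compound plus 15 nM Sfp-PPTase, 15 min, room temperature. Step 2, add rhodamine-CoA (5 uM) and BHQ-2-YbbR (12.5 uM). Step 3, read 525/598 nm fluorescence at 0 and 30 min.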
G9a inh – qHTS Assay for Inhibitors of Histone Lysine Methyltransferase G9a; G9a H3K9 monomethylation, AlphaScreen, 2 h; Histone-lysine N-methyltransferase EHMT2 (Homo sapiens), Q96KQ7; Potency, µM (top dose mostly 102 µM), for inactives: at the highest dose activity, negative = inhibition, usual class: inhibitors; actives 8.8% (n = 350,000); also: % is scaled to controls: 0 for no effect and ±100 for the full control effect; nearly all actives have a fitted effect of over 75% in size
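Using a bead-based AlphaScreen, monomethylated H3K9 product from 2 h room-temperature reactions (G9a 20 nM, peptide 500 nM, SAM 20 uM) was detected with 0.5 ug/mL rabbit anti-H3K9me1 antibody.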
L3MBTL1 inh – qHTS Assay for the Inhibitors of L3MBTL1; AID 485360, 2010; AlphaScreen L3MBTL1–H3K9me1 peptide binding; Potency, µM (titrated, usually from 57.1 µM), inactives show at the highest dose activity, negative = inhibition, hits mostly inhibitors; actives 0.66% (n = 230,000); Lethal(3)malignant brain tumor-like protein 1 (Homo sapiens), Q9Y468; also: % is scaled to controls: 0 for no effect and ±100 for the full control effect; nearly all actives have a fitted effect of over 60% in size
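AlphaScreen assay: L3MBTL1 (50 nM final) was preincubated 30 min at room temperature with biotinylated H3(1-15)K9me1 peptide (75 nM final), then 30 min with library compounds; streptavidin donor and nickel chelate acceptor beads (10 ug/mL final) added, 30 min dark.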
The depositor's hits bear a star; ? = inconclusive; · = not tested or not shown; [ ] = dose if it differs, or a comment. Calls follow the shape of the dose curve; as a rule, active = well fitted curve in the direction sought with a large enough effect; inconclusive = small, poorly fitted or top-dose-only effect, or another doubt; inactive = no such curve, though single readings can be large; an effect the other way counts as inactive or inconclusive. Potency is read from the fitted curve at half-maximal effect.

SMILES	HP1b chromo inh	BAZ2B block	JMJD2A Tudor inh	Sfp inh	G9a inh	L3MBTL1 inh
CC(=O)Nc1ccc(N/C=C/C(=O)c2ccco2)cc1	26%	?	-15%	-17%	?	28%[11.4 µM]
CSCC[C@H](N)C(=O)N[C@@H](CCCN=C(N)N)C(=O)N[C@@H](Cc1ccccc1)C(=O)N[C@@H](Cc1ccccc1)C(=O)N[C@H](C(=O)O)C(C)C	·	·	·	6%	·	·
COc1ccc(C2=Nn3c(nnc3-c3ccccc3C)SC2)cc1OC	·	·	-19%	5%	·	·
Cc1sc(NC(=O)CCl)c(C(=O)c2ccccc2)c1C	?	?	20µM*	22µM*	?	-23%
COc1ccccc1NC(=O)Cc1nc(CCl)cs1	24%	56µM*	?	-5%	6.3µM*	6%
O=C(CSc1nnc2scc(-c3ccccc3)n12)Nc1nsc(-c2ccccc2)n1	20%	56µM*	?	32µM*	?	2%
O=C(NC(=S)Nn1cnnc1)c1ccccc1Br	?	-28%	-15%	25µM*	-127%[59 µM]	·
OCCCCC#Cc1c(-c2ccsc2)sc2ccccc12	101%	29%	47%	-2%	52%	12%
CC(C)(C)c1nnc(NS(=O)(=O)c2ccc([N+](=O)[O-])cc2)s1	-13%	-3%	-29%	-71%	10µM*	-5%
COc1ccc(C2=NNC(c3cccnc3)=Nc3ccc(OC)cc32)cc1	15%	?	-24%[57.1 µM]	?	-37%	-23%
Oc1ccc(/C=N/n2c(-c3ccccc3)n[nH]c2=S)cc1	42%	-3%	20µM*	-2%	-1%[0.501 µM]	1%[2.29 µM]
COc1cccc(-c2nccc(NCc3cccs3)n2)c1	·	·	·	79µM*	-2%[0.501 µM]	·
COc1cccc(NC(=O)Cn2c(=O)n(CC(=O)NCCc3ccccc3)c(=O)c3sccc32)c1	37%	-8%	-7%	·	10%[59 µM]	·
COc1cc(NC(=O)COc2c(C)cc(C)cc2[N+](=O)[O-])c(OC)cc1Cl	-1%	-35%	-21%	50µM*	22%[59 µM]	-11%
C=CCC1CCC/C(=N\NS(=O)(=O)c2ccc(C)cc2)C1 (centres undefined)	37%	-4%	-6%	-5%	25µM*	·
CC1CCC(NC(=O)C2(C)Cc3ccccc3C(=O)N2Cc2ccccc2Cl)CC1 (centres undefined)	63%	16%	46%	·	31%[59 µM]	·
CCOc1cc(C2Nc3cccc4cccc(c34)N2)ccc1O	-35%	?	-33%	-12%	10µM*	·
Cc1ccc(N=C2C(=O)Nc3ccc(C)c(Br)c32)cc1	-18%	?	?	-9%	1.3µM*	·
NCCCC(=O)O	27%	26%	6%	7%	2.8µM*	25%
COCc1cc(C)nc(OCC(=O)N/N=C/c2ccccc2O)c1C#N	34%	79µM*	-15%	23%	47%	-24%
COCCSc1ccccc1C(=O)Nc1cc(C)ccn1	32%	5%	3%	12%	-22%	6%
O=S(=O)(c1ccc(Br)cc1)N1CCN(S(=O)(=O)c2ccc3c(c2)OCCO3)CC1	·	·	-9%	·	·	·
Cc1cc(C(=O)COC(=O)C2=COCCO2)c(C)n1-c1ccc2c(c1)OCO2	9%	50µM*	-24%[57.1 µM]	?	?	-22%
CC(C)(C)c1cc(/C=N/NC(=O)C[n+]2ccccc2)cc(C(C)(C)C)c1O	48%	50µM*	56µM*	8%	-51%	·
CCOc1cc(/C=C/C(=O)c2ccc(OC)c(CN3CCOCC3)c2)cc(Br)c1O	-37%	?	?	-1%	45µM*	·
SMILES	HP1b chromo inh	BAZ2B block	JMJD2A Tudor inh	Sfp inh	G9a inh	L3MBTL1 inh
CCOc1ccc(NC(=O)Cn2cnc3nc4c(cc3c2=O)CCCC4)cc1	19%[57 µM]	-1%	-25%	·	1%[59 µM]	·
CC(=NNc1nc2ccccc2o1)c1ncccn1	-1%	·	10µM*	·	·	·
CCc1cc(C(c2cccc(OC)c2)N2CCOCC2)c(NC(=O)c2ccccc2)s1 (centres undefined)	29%	-31%	-23%	5%	5%	-13%
COc1cc(NC(=O)CSc2nc3ncccc3o2)cc(OC)c1	?	-8%	-17%	·	10%[59 µM]	·
CCCCCCN1N=C(C)C(C(=O)c2ccc(Cl)cc2)C1=O (centres undefined)	3%	-12%	?	20%	2%[59 µM]	-6%
Clc1ccc(SCNc2ccccc2Cl)cc1	106%	47%	73%	45µM*	31%	·
Cc1ccccc1-c1nc(CN2CCC(C(=O)NC(C)C)CC2)c(C)o1	38%	-37%	-6%	·	3%[59 µM]	·
O=c1cc(O)nc(SC23CC4CC(CC(C4)C2)C3)[nH]1	16%	-35%	-35%	-11%	45µM*	-1%
O=C(CNCc1ccccn1)Nc1cc(S(=O)(=O)N2CCCCC2)ccc1Cl	51%	·	79µM*	12%	25%	·
COC(=O)C1=C(C(=O)OC)C(c2ccccc2O)c2sc(=O)[nH]c2S1 (centres undefined)	10%	?	-15%	8.9µM*	10µM*	1%
COC(=O)[C@@H](N)CS	-25%	-31%	?	11µM*	8.9µM*	23%
COc1ccc(N2CC(C(=O)N3CCC(c4nc5ccccc5[nH]4)CC3)CC2=O)cc1 (centres undefined)	22%	1%	-2%	·	-18%	-18%
COc1cc2c(cc1OC)C(c1ccc(O)cc1)NCC2 (centres undefined)	26%	-16%	-5%	12%	18%	·
CC(=O)N(C(C)=O)N1C(=O)/C(=C/c2ccc(Cl)cc2)SC1=S	10µM*	28µM*	11µM*	-7%	14µM*	-19%
C/C(=N\NC(=O)COc1ccccc1-c1ccccc1)c1cccnc1	29%	-19%	-5%	4%	-13%	-9%
